BL2 CD40 inh: inhibitors of CD40-induced NF-kB signaling, primary screen, BL2 cells, luciferase reporter, single point. CD40L-induced, 4 h. inhibition, % at 10 µM. hit rate 0.94% among 83,000;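 active means mean inhibition of at least 50% with a set share of replicates also reaching that level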;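 further: 0% = neutral control wells and 100% = IKK inhibitor VII at 50 µM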
An asterisk follows results filed as active; [ ] = another dose, or the depositor's remark. The sample as a whole holds a higher share of hits than the screen did.

SMILES	BL2 CD40 inh
CC(=O)N(C)C[C@@H]1Oc2ccc(N(C)C)cc2C(=O)N(C)C[C@H]1C	-1
COc1ccc(S(=O)(=O)N(C)C[C@H]2OCCCC[C@H](C)Oc3ccc(NS(=O)(=O)c4ccc(Cl)cc4)cc3C(=O)N([C@H](C)CO)C[C@H]2C)cc1	-3
O=C(Nc1nccs1)C1CC(=O)N(c2ccc(F)cc2)C1 (configuration not stated)	1
C[C@H]1CN([C@@H](C)CO)C(=O)c2c(c3ccccc3n2C)-c2ccccc2CO[C@H]1CN(C)CC1CCCCC1	-1[25 µM]
Cc1noc(C)c1S(=O)(=O)Nc1ccc2c(c1)CC(=O)N([C@@H](C)CO)C[C@@H](C)[C@@H](CN(C)Cc1ccccc1)O2	8
O=S(=O)(c1ccccc1)N1CCCCN2[C@H](CO)[C@H](c3ccc(-c4ccccc4F)cc3)[C@@H]2C1	15[25 µM]
CO[C@@H]1CN(C)C(=O)c2cc(NC(=O)NC3CCCCC3)ccc2OC[C@@H](C)NC[C@@H]1C	-9
CC(=O)N(C)C[C@H]1Oc2ccccc2C(=O)N(C)C[C@@H]1C	-1
Cc1ccc(-c2ccccc2[C@@H]2[C@@H](C#N)N(C(=O)Cc3cccnc3)[C@@H]2CO)cc1	11[25 µM]
Cn1cccc1C(=O)OCC(=O)Nc1ccc2c(c1)OCCO2	55*
C[C@@H]1CN([C@@H](C)CO)C(=O)c2cc(NC(=O)Nc3ccc(C(F)(F)F)cc3)ccc2O[C@@H](C)CCCCO[C@@H]1CN(C)CC1CCCCC1	12[25 µM]
COc1ccc(-c2ccc([C@@H]3[C@@H](CO)N4C(=O)CN(C(=O)Cc5ccccn5)C[C@@H]34)cc2)cc1	-1[25 µM]
C[C@@H]1CN([C@H](C)CO)C(=O)Cc2cc(NS(C)(=O)=O)ccc2O[C@@H]1CN(C)C(=O)Nc1ccccc1	5[25 µM]
O=C(C1CCCC1)N1CC[C@H]2[C@H](CO)Nc3ccc(C4=CCCCC4)cc3[C@H]21	-1
O=C(CCN1CCCCC1)NCC[C@H]1CC[C@@H](NC(=O)C2CCCCC2)[C@H](CO)O1	8
CC(C)NC(=O)Nc1ccc2c(c1)CC(=O)N(C)C[C@@H](C)[C@@H](CN(C)S(C)(=O)=O)O2	-5
C[C@H]1CN(C)C(=O)c2cccnc2O[C@H]1CN(C)S(C)(=O)=O	-1
N#C[C@@H]1[C@@H](c2ccccc2-c2ccccc2)[C@@H](CO)N1C(=O)NC1CCCC1	53*[25 µM]
CC(=O)Nc1ccc2c(c1)C(=O)N(C)C[C@H](C)[C@@H](CN(C)C(=O)NC(C)C)O2	-18
CCCC(CC)Sc1nc2c([nH]1)c(=S)n(C)c(=O)n2C (configuration not stated)	-45
CN1CCN(C(=O)C[C@@H]2CC[C@H]3[C@@H](COC[C@H](O)CN3CC3CCCC3)O2)CC1	-1
CCCCC[C@H](O)/C=C/[C@@H]1[C@@H](C/C=C\CCCC(=O)OC)[C@@H](O)C[C@H]1O	45*
N#C[C@@H]1[C@@H](c2ccc(C#Cc3ccccc3F)cc2)[C@H](CO)N1C(=O)C1CC1	-4[25 µM]
N#C[C@@H]1[C@@H](c2ccc(C#Cc3ccccc3F)cc2)[C@@H](CO)N1C(=O)C1CCCC1	-21
CC(=NNc1ccc2ccccc2n1)c1ccccc1O	96*
SMILES	BL2 CD40 inh
CO[C@@H]1CN(C)C(=O)c2cc(NC(=O)C3CCCC3)ccc2OC[C@@H](C)N(Cc2nccs2)C[C@H]1C	-5
O=C(/C=C/c1ccc([N+](=O)[O-])cc1)Nc1ncc([N+](=O)[O-])s1	92*
COc1ccc2[nH]c(O)c(NC(C)=O)c2c1	7
COCCNC(=O)c1cc2c(c(-c3cccc(-c4cccc(F)c4)c3)n1)[C@H](CCO)N([S@@](=O)C(C)(C)C)C2	8
Cc1sc2ccccc2[n+]1CC(=O)O	-11
CO/N=C(\Cn1ncc(N2CCOCC2)c(Br)c1=O)c1ccc(Cl)cc1	25
C[C@H]1CN([C@@H](C)CO)C(=O)c2ccccc2-c2ccccc2CO[C@@H]1CN(C)Cc1ccccc1C(F)(F)F	66*[25 µM]
N#C[C@@H]1[C@@H](c2ccc(C#Cc3ccc(F)cc3)cc2)[C@H](CO)N1C(=O)C1CCC1	1[25 µM]
COc1ccc(C#Cc2ccc([C@H]3[C@@H](CO)N4CCCCN(S(=O)(=O)c5cn(C)cn5)C[C@@H]34)cc2)cc1	-14[25 µM]
c1ccc(-c2nc(NCc3ccco3)c3ccccc3n2)nc1	53*
CCOC(=O)C1CCN(c2ccc(-c3cccs3)nn2)CC1	57*
c1ccc(-c2noc(-c3ccc4c(c3)OCO4)n2)nc1	75*
C[C@@H]1CN([C@H](C)CO)C(=O)c2c(c3ccccc3n2C)-c2ccccc2CO[C@@H]1CN(C)C(=O)c1cc(Cl)cc(Cl)c1	60*[25 µM]
C[C@H](CO)N1C[C@H](C)[C@H](CN(C)S(=O)(=O)c2ccccc2)OCc2cn(nn2)CCCC1=O	-7
COc1ccc(C(=O)Nc2ccc(C(=O)c3ccccc3)cc2)cc1	-3
O=c1[nH]c(C(F)(F)F)nc2ccccc12	-8
COc1ccc(-c2ccc(C3[C@@H]4CN(Cc5cccc(OC)c5)C[C@H]3N4)cc2)cc1 (some centres not stated)	3
Cc1ccc(-c2cc(C(=O)N3CCCC(C(F)(F)F)C3)c3ccccc3n2)o1 (configuration not stated)	105*
C[C@H]1CN(C)C(=O)Cc2cc(N(C)C)ccc2O[C@@H]1CN(C)C(=O)OC(C)(C)C	-27
CC(C)(O)C#Cc1ccc([C@H]2[C@@H](CO)N3CCCCN(C(=O)c4ccncc4)C[C@@H]23)cc1	-1[25 µM]
CC(=O)NC[C@@H]1[C@@H](c2ccccc2)[C@H](CO)N1C(=O)Cc1cccnc1	-2[25 µM]
Cc1cccc2sc(N(CCN3CCOCC3)C(=O)CCS(=O)(=O)c3ccccc3)nc12	1
Oc1c(C(Nc2ccccn2)c2ccccn2)ccc2cccnc12 (configuration not stated)	-6
C[N+](C)(C)CCC(=O)N1C/C(=C/c2ccccc2)C(=O)/C(=C\c2ccccc2)C1	-60
O=C(C[C@H]1C[C@H]2c3cc(NC(=O)Nc4ccccc4F)ccc3O[C@H]2[C@H](CO)O1)NCc1ccc2c(c1)OCO2	-11[25 µM]
